Only a selection was taken, and hits are over-represented in it overall.
KDM4E inh: inhibitors of human JMJD2E histone demethylase; JMJD2E catalytic domain, FDH-coupled NADH fluorescence (FDH is formaldehyde dehydrogenase); 230,000 tested, 1.6% active; Potency, µM (highest dose often 57.1 µM), for the others: top-dose activity change, negative = inhibition, most hits filed as inhibitors; active = well fitted inhibition curve with a large enough effect, not every such curve was filed as active; inconclusive = small, poorly fitted or top-dose-only effect, or another doubt; inactive = no such curve, though single readings can be large or run the other way;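 also: 0% = wells with enzyme and -100% = buffer wells without enzyme; nearly all actives have a fitted effect of over 50% in size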
RECQ1 inh: blocks DNA unwinding by human RECQ1; Potency, µM (highest dose often 57.3 µM), for inactives: top-dose activity, negative = inhibition, most hits filed as inhibitors; 240,000 tested, 0.54% active; RECQ1 DNA unwinding, red fluorescence kinetic read; AID 2549; P46063;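 also: plate controls were vehicle for no effect and no enzyme for full effect; nearly all actives have a fitted effect of over 30% in size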
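RECQ1T1 50 nM; forked duplex (20 bp + 30-nt ss tails) 200 nM, ATP 2 mM final; pH 8.0, 2 mM MgCl2, 2.5 ug/ml poly(dI-dC); 15 min compound preincubation; discontinuous kinetic read over 2 h at RT.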
BLM helicase inh: inhibitors of human Bloom syndrome helicase BLM; AID 2528; 350,000 tested, 0.2% active; Potency, µM (series often up to 56.1 µM), inactives show at the top dose activity change, negative = inhibition, hits mostly inhibitors; P54132; recombinant BLM DNA unwinding, fluorescence dequenching;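 also: plate controls were vehicle for no effect and no enzyme for full effect; nearly all actives have a fitted effect of over 35% in size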
GCN5L2 inh: inhibitors of human GCN5L2 histone acetyltransferase | GCN5L2 HAT assay, ThioGlo1 CoA-SH fluorescence | 390,000 tested, 0.21% active | Potency, µM (highest dose often 58.9 µM), without a hit: at the top dose activity change, negative = inhibition, actives largely listed as inhibitors | AID 504327
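GCN5L2 (20 nM) in 50mM HEPES pH 7.5, 0.1mM EDTA, 0.01% Tween-20 preincubated 15 min with compounds at room temperature. Reaction started with H3(1-25) 75uM, acetyl-CoA 70uM, ThioGlo1 50uM; CoA-thiol fluorescence (Ex340/Em540) read at 0 and 20 min.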
TDP1 block: TDP1 (human) enzyme inhibition; AID 485290; recombinant TDP1, AlphaScreen DNA substrate cleavage; 350,000 tested, 0.28% active; Potency, µM (top dose mostly 130 µM), without a hit: at the highest dose activity change, negative = inhibition, most hits filed as inhibitors; Q9NUW8; also: nearly all actives have a fitted effect of over 40% in size
Target sequence (Q9NUW8 whole entry, looked up): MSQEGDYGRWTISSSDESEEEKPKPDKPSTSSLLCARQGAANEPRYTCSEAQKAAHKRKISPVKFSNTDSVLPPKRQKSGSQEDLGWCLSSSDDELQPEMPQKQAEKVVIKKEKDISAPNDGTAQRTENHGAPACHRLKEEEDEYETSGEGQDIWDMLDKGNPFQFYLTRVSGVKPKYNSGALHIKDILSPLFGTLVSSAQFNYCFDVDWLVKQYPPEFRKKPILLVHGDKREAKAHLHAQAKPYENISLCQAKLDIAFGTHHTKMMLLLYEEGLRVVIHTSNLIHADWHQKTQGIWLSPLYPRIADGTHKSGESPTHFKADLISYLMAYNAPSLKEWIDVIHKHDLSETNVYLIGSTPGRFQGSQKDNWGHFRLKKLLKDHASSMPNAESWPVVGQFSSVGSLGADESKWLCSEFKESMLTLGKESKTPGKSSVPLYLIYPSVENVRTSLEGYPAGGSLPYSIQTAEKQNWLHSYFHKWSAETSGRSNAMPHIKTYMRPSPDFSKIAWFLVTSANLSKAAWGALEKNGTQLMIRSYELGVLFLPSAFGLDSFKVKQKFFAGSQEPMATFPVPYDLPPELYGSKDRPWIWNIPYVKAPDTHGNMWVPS
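Steps: enzyme plus compound, 15 min RT; add biotin/phosphotyrosine-FITC oligonucleotide (15 nM final), react 5 min; add donor/acceptor beads (10 ug/ml final), 10 min; read AlphaScreen. Tdp1 at 1 nM final.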
APE1 inh-1: APE1 (human) endonuclease inhibition. recombinant APE1, TAMRA/BHQ-2 abasic DNA cleavage fluorescence. Potency, µM (highest dose often 65.8 µM), for the others: top-dose activity change, negative = inhibition, most hits filed as inhibitors. 350,000 tested, 0.35% active;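 also: plate controls were vehicle for no effect and reference inhibitor for full effect; nearly all actives have a fitted effect of over 55% in size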
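Endonuclease cleavage of a quenched abasic-site DNA duplex (50 nM) by APE1 (0.75 nM) was tracked by TAMRA dequenching. Compounds were preincubated with enzyme 15 min at room temperature; data normalized to buffer-only and DMSO wells plus NSC13755 control.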
APE1 dye cs: displaces fluorescent dye from DNA, flagging APE1 artifacts; AID 2564; 480 tested, 7% active; DNA fluorescent dye displacement counterscreen, fluorescence; Potency, µM (series often up to 28.5 µM), without a hit: at the top dose activity change, negative = inhibition, actives largely listed as inhibitors; shares compounds with APE1 inh-1;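 also: loss of thiazole orange fluorescence as the dye is displaced from duplex DNA; 0% = ThO with dsDNA and no compound and -100% = ThO without dsDNA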
EndoIV counter: blocks E. coli endonuclease IV DNA cleavage | E. coli Endo IV, fluorogenic AP-site DNA cleavage | shares compounds with APE1 inh-1 | Potency, µM (top dose mostly 27.1 µM), for inactives: at the highest dose activity change, negative = inhibition, usual class: inhibitors | 560 tested, 4% active;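 also: plate controls were uninhibited enzyme wells for no effect and no enzyme buffer wells for full effect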
APE1 inh-2: confirmation of inhibitors of human APE1 endonuclease; Potency, µM (top dose mostly 57.1 µM), inactives show at the top dose activity change, negative = inhibition, hits mostly inhibitors; 750 tested, 44% active; purified APE1, fluorogenic abasic-site DNA cleavage; AID 2572; shares compounds with APE1 inh-1; also: nearly all actives have a fitted effect of over 30% in size
APE1 FP inh: displaces DNA from human APE1 in FP assay; Potency, µM (titrated, usually from 28.5 µM), for the others: at the highest dose activity, negative = inhibition, usual class: inhibitors; APE1 binding to TAMRA-labelled double-stranded DNA, fluorescence polarization displacement; 480 tested, 7% active; shares compounds with APE1 inh-1
Active calls of the source: *; i = inactive; ? = inconclusive; nt = not tested or not shown; [ ] = remark or other dose. Unless noted, calls follow the shape of the dose curve; as a rule, active = well fitted curve in the direction sought with a large enough effect; inconclusive = small, poorly fitted or top-dose-only effect, or another doubt; inactive = no such curve, though single readings can be large; an effect the other way counts as inactive or inconclusive. Unless noted, % is scaled to controls: 0 for no effect and ±100 for the full control effect; potency is read from the fitted curve at half-maximal effect.

SMILES | KDM4E inh | RECQ1 inh | BLM helicase inh | GCN5L2 inh | TDP1 block | APE1 inh-1 | APE1 dye cs | EndoIV counter | APE1 inh-2 | APE1 FP inh
COc1ccc(/C=C/C(=O)NC(=S)Nc2ccc(C(=O)O)cc2)cc1 | ? | 1% | -18% | -11% | 89µM* | -12% | nt | nt | -13% | nt
Cc1nc(SCC(=O)O)c(C#N)c2c1CCCC2 | -6% | -27% | -2% | -12% | 10µM* | ? | nt | nt | ? | nt
CCN1CCOC(=O)C1CC(=O)Nc1cc(Cl)ccc1OC (stereo unspecified) | nt | nt | 5% | -11% | -1% | nt | nt | nt | nt | nt
CCOc1cc(-c2ccc3c(c2)OCO3)cc(=[O+]CC)c2c(C)oc(C)c12 | nt | nt | nt | nt | 1% | nt | nt | nt | nt | nt
O[C@@H]1CO[C@H]2C1OC[C@@H]2O (stereo partly specified) | nt | -10% | -2% | 45% | 4% | 7% | nt | nt | nt | nt
O=C(Nc1nc2nccc(-c3ccccc3)n2n1)c1ccccc1 | ? | -9% | -10% | -3% | 79µM* | -11% | nt | nt | -24% | nt
COc1cc(NC(=O)CCNS(=O)(=O)c2ccc3c(c2)CCC(=O)N3)cc(OC)c1 | -2% | -12% | 0% | 2% | 5% | -4% | nt | nt | nt | nt
COc1cccc(/C=C2/SC(=S)N(CC(=O)Nc3nccs3)C2=O)c1 | nt | nt | nt | nt | 2% | nt | nt | nt | nt | nt
COc1cc(O)cc2cc3c(c(O)c12)C(=O)CC(C)(O)O3 (stereo unspecified) | ? | -7% | -18% | -27% | nt | ? | 19% | 5% | 14µM* | ?
COc1ccc(C2c3ccccc3Oc3ncn(CCN4CCOCC4)c(=N)c32)cc1OC (stereo unspecified) | nt | nt | nt | nt | -6% | nt | nt | nt | nt | nt
CCC(=O)NC[C@H](Cc1ccc(OCCc2nc(-c3ccccc3)oc2C)cc1)N/C(C)=C\C(=O)c1ccc(C(F)(F)F)cc1 | nt | -7% | -19% | -19% | 9% | 6% | nt | nt | nt | nt
CC1CCc2nc3ccc(S(=O)(=O)N4CCC(C(=O)N5CCCCC5)CC4)cc3c(C(=O)O)c2C1 (stereo unspecified) | -16% | -4% | 2% | -5% | 7% | -2% | nt | nt | nt | nt
COc1ccc(/C=N/NC(=O)COc2cccc3cccnc23)cc1OC | 2% | -8% | 30% | -9% | ? | -2% | nt | nt | ? | nt
ON=C1CCCCC1 | nt | -16% | nt | nt | -6% | ? | nt | nt | nt | nt
CCCCC#Cc1ccccc1CC(=O)Nc1ccccc1 | ? | -4% | -3% | -2% | 50µM* | 3% | nt | nt | ? | nt
Cc1occc(=O)c1O | 16µM* | -5% | 6% | -3% | 4% | 15% | nt | nt | nt | nt
